{
  "source": "PubChem BioAssay AID602420",
  "about": "(Johns Hopkins Ion Channel Center, 2012)",
  "note": "Screen size: about 2,300 compounds; about 430 (19%) were called active.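 How the source made its calls: active means remaining agonist calcium response no higher than 100% minus 3 SD of agonist-only control wells, with starting fluorescence near control levels; inactive means the rest.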 Only a sample is shown.",
  "data": [
    {"molecular_target": "Mas-related G-protein coupled receptor member X1 (Homo sapiens) (UniProt Q96LB2)", "sequence (Q96LB2 whole entry, looked up)": "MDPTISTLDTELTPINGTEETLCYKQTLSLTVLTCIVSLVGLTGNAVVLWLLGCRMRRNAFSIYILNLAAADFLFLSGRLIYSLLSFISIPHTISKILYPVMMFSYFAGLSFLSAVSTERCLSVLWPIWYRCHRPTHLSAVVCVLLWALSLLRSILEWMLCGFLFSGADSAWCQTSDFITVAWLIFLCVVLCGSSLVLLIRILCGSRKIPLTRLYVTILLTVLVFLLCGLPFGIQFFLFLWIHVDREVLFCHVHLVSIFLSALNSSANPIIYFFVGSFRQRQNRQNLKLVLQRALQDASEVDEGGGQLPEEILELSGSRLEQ", "assay": "blockers of BAM8-22 MrgX1 calcium response – HEK293 cells, Fluo-4 calcium flux, confirmation (AID 602420)", "settings": "MrgX1-HEK293, BAM8-22 calcium flux, at 10 µM; active compounds read low", "values": [
      {"smiles": "O=C(Nc1ccc(Cl)cc1)Nc1ccc(Oc2cccnc2)nc1", "remaining BAM8-22 calcium response % of control (active compounds read low)": "80.3% (active)"},
      {"smiles": "O=C(C1CCN(S(=O)(=O)c2cnc[nH]2)CC1)N1CCN(Cc2ccc3c(c2)OCO3)CC1", "remaining BAM8-22 calcium response % of control (active compounds read low)": "inactive"},
      {"smiles": "O=C(Nc1ccccc1Cl)N1CCN(c2ccc3nncn3n2)CC1", "remaining BAM8-22 calcium response % of control (active compounds read low)": "inactive"},
      {"smiles": "CCCCC(=O)Nc1ccc2c(c1)C(=O)NC2=O", "remaining BAM8-22 calcium response % of control (active compounds read low)": "inactive"},
      {"smiles": "CCC(C)c1ccccc1N1CC(C(=O)N2CCN(S(=O)(=O)c3ccc(F)cc3)CC2)CC1=O", "note": "(stereo not given)", "remaining BAM8-22 calcium response % of control (active compounds read low)": "84.2% (active)"},
      {"smiles": "Clc1ccc(-c2nc3ccccn3c2CN2CCSCC2)cc1", "remaining BAM8-22 calcium response % of control (active compounds read low)": "inactive"},
      {"smiles": "Cc1cc(Br)ccc1NC(=O)c1cnc(N2CCN(c3ccccn3)CC2)c2ccccc12", "remaining BAM8-22 calcium response % of control (active compounds read low)": "72.4% (active)"},
      {"smiles": "Cc1ccc(CS(=O)(=O)c2ncc(Cl)c(C(=O)Nc3nnc(C)s3)n2)cc1", "remaining BAM8-22 calcium response % of control (active compounds read low)": "81.2% (active)"},
      {"smiles": "CCOc1cc(-c2conc2N)cc(OCC)c1OCC", "remaining BAM8-22 calcium response % of control (active compounds read low)": "inactive"},
      {"smiles": "CC(Oc1ccc(F)cc1)C(=O)Nc1ccccc1C(=O)NC1CC1", "note": "(stereo not given)", "remaining BAM8-22 calcium response % of control (active compounds read low)": "inactive"},
      {"smiles": "O=C(CSc1c2c(nc3ccc(Cl)cc13)CCCC2)NCc1ccco1", "remaining BAM8-22 calcium response % of control (active compounds read low)": "inactive"},
      {"smiles": "Cc1cc(C)n(CCNC(=O)CC2C(=O)NCCN2Cc2ccc(C)o2)n1", "note": "(stereo not given)", "remaining BAM8-22 calcium response % of control (active compounds read low)": "inactive"},
      {"smiles": "Cc1cccc(-n2c(Cc3cc(=O)[nH]c(=O)[nH]3)nnc2SC(C)C)c1", "remaining BAM8-22 calcium response % of control (active compounds read low)": "inactive"},
      {"smiles": "Cc1nc(N2CCN(c3ccccn3)CC2)c2c(C)c(C(=O)Nc3ccc(F)c(Cl)c3)sc2n1", "remaining BAM8-22 calcium response % of control (active compounds read low)": "70.4% (active)"},
      {"smiles": "FC(F)(F)c1cc(-c2cccs2)nc(NCc2ccco2)n1", "remaining BAM8-22 calcium response % of control (active compounds read low)": "inactive"},
      {"smiles": "CN(CC(=O)Nc1ccccc1Cl)C(=O)COc1cccc2c1OC(C)(C)C2", "remaining BAM8-22 calcium response % of control (active compounds read low)": "inactive"},
      {"smiles": "COCc1nnc(NC(=O)c2ccc3c(c2)OCO3)s1", "remaining BAM8-22 calcium response % of control (active compounds read low)": "inactive"},
      {"smiles": "COCCNC(=O)Nc1ccc2nc(-c3ccco3)c(-c3ccco3)nc2c1", "remaining BAM8-22 calcium response % of control (active compounds read low)": "inactive"},
      {"smiles": "CC(C)NC(=S)Nc1cccc2cnccc12", "remaining BAM8-22 calcium response % of control (active compounds read low)": "82.2% (active)"},
      {"smiles": "COc1cc2c(cc1O)C(SC)=NC(C)(C)C2", "remaining BAM8-22 calcium response % of control (active compounds read low)": "85.2% (active)"},
      {"smiles": "CCOc1ccccc1C1CC(c2ccc(Cl)cc2)Nc2nc(N)nn21", "note": "(stereo not given)", "remaining BAM8-22 calcium response % of control (active compounds read low)": "inactive"},
      {"smiles": "CC(=O)Nc1ccc(OC(=O)COc2ccc(Br)cc2)cc1", "remaining BAM8-22 calcium response % of control (active compounds read low)": "inactive"},
      {"smiles": "CCOC(=O)c1c(NC(=O)CSc2cn(CC)c3ccccc23)sc2c1CCC2", "remaining BAM8-22 calcium response % of control (active compounds read low)": "85% (active)"},
      {"smiles": "O=C(NC1CCCCC1)C1c2ccccc2C(=O)N1Cc1ccco1", "note": "(stereo not given)", "remaining BAM8-22 calcium response % of control (active compounds read low)": "inactive"},
      {"smiles": "O=C(CSc1nncn1-c1cccnc1)N1CCOCC1", "remaining BAM8-22 calcium response % of control (active compounds read low)": "inactive"},
      {"smiles": "O=C(COC(=O)C1CCN(S(=O)(=O)c2ccc3c(c2)OCCO3)CC1)Nc1ccccc1OC(F)F", "remaining BAM8-22 calcium response % of control (active compounds read low)": "inactive"},
      {"smiles": "CN(c1cccc(NC(=O)Nc2ccc(Cl)cc2)c1)S(C)(=O)=O", "remaining BAM8-22 calcium response % of control (active compounds read low)": "44.9% (active)"},
      {"smiles": "COc1ccc(S(=O)(=O)N2CCN(C(=O)NC3CCCCC3)CC2)cc1", "remaining BAM8-22 calcium response % of control (active compounds read low)": "inactive"},
      {"smiles": "O=C(O)CSC(NC(=O)c1cccnc1)(C(F)(F)F)C(F)(F)F", "remaining BAM8-22 calcium response % of control (active compounds read low)": "inactive"},
      {"smiles": "O=C(Cc1nc2ccccc2[nH]c1=O)c1ccc(Cl)cc1", "remaining BAM8-22 calcium response % of control (active compounds read low)": "64.3% (active)"},
      {"smiles": "COc1cc(C2/C(=C(\\O)c3ccc4c(c3)CC(C)O4)C(=O)C(=O)N2Cc2ccco2)ccc1O", "note": "(stereo not given)", "remaining BAM8-22 calcium response % of control (active compounds read low)": "inactive"},
      {"smiles": "COc1ccc(C(=O)NC2CCCc3c2cnn3-c2cccc(C)c2C)c(OC)n1", "note": "(stereo not given)", "remaining BAM8-22 calcium response % of control (active compounds read low)": "28.5% (active)"},
      {"smiles": "COc1ccc([N+](=O)[O-])cc1NC(=O)COC(=O)/C=C/c1ccco1", "remaining BAM8-22 calcium response % of control (active compounds read low)": "inactive"},
      {"smiles": "Cc1cccc(NC(=O)COc2ccccc2C)n1", "remaining BAM8-22 calcium response % of control (active compounds read low)": "inactive"},
      {"smiles": "O=C(c1cccs1)C1C(c2ccc(Br)cc2)NC(=S)NC1(O)C(F)(F)F", "note": "(stereo not given)", "remaining BAM8-22 calcium response % of control (active compounds read low)": "inactive"},
      {"smiles": "C=CCNC(=O)c1csc(-c2ccccc2)n1", "remaining BAM8-22 calcium response % of control (active compounds read low)": "inactive"},
      {"smiles": "CCCCCCCCCCOC(=O)Cn1c(COc2cccc(OC)c2)[n+](C)c2ccccc21", "remaining BAM8-22 calcium response % of control (active compounds read low)": "53.5% (active)"},
      {"smiles": "CCc1nnc(NC(=O)CSc2nc3c(c(=O)n2-c2ccccc2OC)SCC3)s1", "remaining BAM8-22 calcium response % of control (active compounds read low)": "inactive"},
      {"smiles": "C=CCNC(=O)c1cc(-c2ccccc2O)on1", "remaining BAM8-22 calcium response % of control (active compounds read low)": "84.3% (active)"},
      {"smiles": "CCCCOC(=O)CNc1nnc(SCC(=O)OCC)[nH]c1=O", "remaining BAM8-22 calcium response % of control (active compounds read low)": "70.5% (active)"},
      {"smiles": "O=C(CN1CCN(c2ccc(Cl)cc2)CC1)N1CCCC1", "remaining BAM8-22 calcium response % of control (active compounds read low)": "inactive"},
      {"smiles": "COc1ccc(S(=O)(=O)N2CCOCC2)c(C)c1C", "remaining BAM8-22 calcium response % of control (active compounds read low)": "inactive"},
      {"smiles": "O=C(COc1ccc(Cl)cc1)NC(=S)Nc1ccccc1N1CCOCC1", "remaining BAM8-22 calcium response % of control (active compounds read low)": "inactive"},
      {"smiles": "Cc1nn(-c2ccccc2)c(C)c1NC(=O)COc1ccc(Cl)cc1Cl", "remaining BAM8-22 calcium response % of control (active compounds read low)": "inactive"},
      {"smiles": "CCc1cc(=O)oc2cc(C)cc(OCC(=O)N3CCC[C@@H]3C(=O)O)c12", "remaining BAM8-22 calcium response % of control (active compounds read low)": "inactive"},
      {"smiles": "Cc1ccc(-c2nn(C(C)(C)C)c3ncnc(N)c23)cc1", "remaining BAM8-22 calcium response % of control (active compounds read low)": "inactive"},
      {"smiles": "Cc1cc(C)cc(NC(=S)NCCc2c[nH]c3ccccc23)c1", "remaining BAM8-22 calcium response % of control (active compounds read low)": "inactive"},
      {"smiles": "Clc1ccc(C=NC23CN4CN(CN(C4)C2)C3)cc1", "remaining BAM8-22 calcium response % of control (active compounds read low)": "inactive"},
      {"smiles": "S=C(NCc1ccc(Cl)cc1)NC12CC3CC(CC(C3)C1)C2", "remaining BAM8-22 calcium response % of control (active compounds read low)": "68.5% (active)"},
      {"smiles": "CN(C)CCn1c(=S)[nH]c2ccc(Cl)cc2c1=O", "remaining BAM8-22 calcium response % of control (active compounds read low)": "inactive"},
      {"smiles": "CCSc1nsc(NC(=O)Nc2cccc(C(C)=O)c2)n1", "remaining BAM8-22 calcium response % of control (active compounds read low)": "inactive"},
      {"smiles": "CC1CCN(S(=O)(=O)c2nnc(NC(=O)COc3ccccc3F)s2)CC1", "remaining BAM8-22 calcium response % of control (active compounds read low)": "inactive"},
      {"smiles": "Cc1cc(Nc2cc(N3CCN(C)CC3)nc(Sc3ccc(NC(=O)C4CC4)cc3)n2)n[nH]1", "remaining BAM8-22 calcium response % of control (active compounds read low)": "84% (active)"},
      {"smiles": "CCOC(=O)c1cn(Cc2cccc(C)c2)nn1", "remaining BAM8-22 calcium response % of control (active compounds read low)": "inactive"},
      {"smiles": "CC(=O)N(C)c1ccc(NC(=O)C(F)(F)F)cc1", "remaining BAM8-22 calcium response % of control (active compounds read low)": "inactive"},
      {"smiles": "Cc1ccc(Cc2cnc(N)s2)o1", "remaining BAM8-22 calcium response % of control (active compounds read low)": "inactive"},
      {"smiles": "CCOc1ccc(C(=O)NC2CCN(S(=O)(=O)CC)CC2)cc1", "remaining BAM8-22 calcium response % of control (active compounds read low)": "inactive"},
      {"smiles": "CC(=O)N(C1=C(Cl)C(=O)c2ccccc2C1=O)c1ccc(C(=O)O)cc1", "remaining BAM8-22 calcium response % of control (active compounds read low)": "inactive"},
      {"smiles": "O=C1CCCc2c1nc(-c1cccc(Cl)c1)n2O", "remaining BAM8-22 calcium response % of control (active compounds read low)": "inactive"},
      {"smiles": "O=C(c1ccc(O)cc1)c1ccc(C(=O)O)c(C(=O)O)c1", "remaining BAM8-22 calcium response % of control (active compounds read low)": "inactive"},
      {"smiles": "CCOC(=O)Cc1csc(SCc2cc(=O)oc3cc(O)ccc23)n1", "remaining BAM8-22 calcium response % of control (active compounds read low)": "85.3% (active)"},
      {"smiles": "CCNC(=O)c1c(O)c2cccc3c2n(c1=O)CC3", "remaining BAM8-22 calcium response % of control (active compounds read low)": "inactive"},
      {"smiles": "CN1C(CC(=O)Nc2ccc(Br)cc2)c2ccccc2CC1(C)C", "note": "(stereo not given)", "remaining BAM8-22 calcium response % of control (active compounds read low)": "inactive"},
      {"smiles": "O=C(Nc1ccc(Br)cc1F)C1CC(=O)N(C2CCCCC2)C1", "note": "(stereo not given)", "remaining BAM8-22 calcium response % of control (active compounds read low)": "inactive"},
      {"smiles": "CCN(C(=O)CSc1nnc2ccccn12)C1CCS(=O)(=O)C1", "note": "(stereo not given)", "remaining BAM8-22 calcium response % of control (active compounds read low)": "inactive"},
      {"smiles": "CCCCCCCCCCOC(=O)Cn1c(COc2ccc(C)cc2)[n+](C)c2ccccc21", "remaining BAM8-22 calcium response % of control (active compounds read low)": "inactive"},
      {"smiles": "CCOC(=O)c1c(C)[nH]c(=S)c(C#N)c1-c1ccccc1", "remaining BAM8-22 calcium response % of control (active compounds read low)": "inactive"},
      {"smiles": "COC(=O)c1c(NC(=O)c2c(Cl)cnn2C)sc(C)c1C", "remaining BAM8-22 calcium response % of control (active compounds read low)": "inactive"},
      {"smiles": "CCN(CC)c1ccc(C2C3CCCCC3(O)CCN2CC(=O)Nc2ccccc2)cc1", "note": "(stereo not given)", "remaining BAM8-22 calcium response % of control (active compounds read low)": "inactive"},
      {"smiles": "O=C(Cn1c(-c2cncs2)nc2ccccc21)NC1CCCC1", "remaining BAM8-22 calcium response % of control (active compounds read low)": "inactive"}
    ]}
  ]
}
